Assay [1] deals with Cellular tumor antigen p53 (Homo sapiens) (UniProt P04637). In words: Primary qHTS for small molecule compounds that upregulate eGFP-tagged delta133p53alpha (in N-terminal) cells. (AID 2060322). Further: nearly all actives have a fitted effect of over 75% in size. Further: potency means the concentration at half of the fitted maximal effect.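 On activation: series mostly up to about 56 µM; 0% = DMSO vehicle and 100% = reference activator.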 The conditions noted are these: NCI-H358 eGFP-delta133p53alpha fluorescence, 24 h; activation: hits give high values. The procedure, abridged:
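NCI-H358 cells pre-induced 24 h with 10 ng/ml doxycycline to express N-terminal eGFP-delta133p53alpha, then dosed 24 h at 37C without doxycycline; fixed, Hoechst-stained, GFP intensity by laser scanning cytometry, normalized to DMSO (0%) and 57.5 uM 5-azacytidine (100%).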

For assay [2], the target named is Aldehyde dehydrogenase, mitochondrial (Homo sapiens) (UniProt P05091). The assay can be described thus: qHTS for Inhibitors of the Aldehyde Dehydrogenase Family (ALDH2) Primary screen (AID 2061308).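 Further: plate controls were vehicle for no effect and reference inhibitor for full effect; nearly all actives have a fitted effect of over 55% in size.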
The target of assay [3] is Retinaldehyde dehydrogenase 3 (Homo sapiens) (UniProt P47895). In words: qHTS for Inhibitors of the Aldehyde Dehydrogenase Family (ALDH1A3) Validation screen (AID 2061312). Further: on the % scale 0 is the no-effect control and ±100 the full control effect; nearly all actives have a fitted effect of over 45% in size.
Assay [4] has the same target. In words: qHTS for Inhibitors of the Aldehyde Dehydrogenase Family (ALDH1A3) Primary screen (AID 2061315).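 Further: plate controls were DMSO vehicle for no effect and reference inhibitor for full effect.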
Assay [5] in a line: BET inhibitor-based combinations targeting novel dependencies in MECOM-rearranged (r) AML: SET-2 cell line (AID 2202231). Further: nearly all actives have a fitted effect of over 35% in size. Further: potency means the concentration at half of the fitted maximal effect.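 On viability: plate controls were DMSO treated cells for no effect and wells without cells for full effect.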 The conditions noted are these: SET-2 AML cells viability, CellTiter-Glo luminescence, 48 h; viability: hits give low values, concentration not given here. The method in brief:
(§1)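 500 cells/well; 11-pt dose curve; 48 h, standard incubator; CellTiter-Glo luminescence after 15 min RT; DMSO/empty-well normalization; AUC plus Z-AUC (mean-centered within each line).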

Assay [6] is described as follows: BET inhibitor-based combinations targeting novel dependencies in MECOM-rearranged (r) AML: MV-4-11 cell line (AID 2202233). Further: potency means the concentration at half of the fitted maximal effect; nearly all actives have a fitted effect of over 45% in size. The procedure, abridged:
(§2)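 Cells were plated at 500 per well and exposed to each drug across an 11-point dose range for 48 hr at standard incubator conditions. Viability was read by CellTiter-Glo luminescence, and activity was expressed as AUC and per-cell-line Z-transformed AUC.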

Assay [7] is described as follows: BET inhibitor-based combinations targeting novel dependencies in MECOM-rearranged (r) AML: AML-191 cell line (AID 2202236; further: nearly all actives have a fitted effect of over 35% in size; further: potency means the concentration at half of the fitted maximal effect). The procedure, abridged: as §1
Assay [8] in a line: BET inhibitor-based combinations targeting novel dependencies in MECOM-rearranged (r) AML: UCSD-AML1 cell line (AID 2202235). Further: nearly all actives have a fitted effect of over 40% in size. Further: potency means the concentration at half of the fitted maximal effect. The procedure, abridged: as §2
Assay [9] in a line: BET inhibitor-based combinations targeting novel dependencies in MECOM-rearranged (r) AML: AML-194 cell line (AID 2202237; further: nearly all actives have a fitted effect of over 40% in size; further: potency means the concentration at half of the fitted maximal effect). The procedure, abridged:
as §1

A short description of assay [10]: BET inhibitor-based combinations targeting novel dependencies in MECOM-rearranged (r) AML: HNT-34 cell line (AID 2202234). Further: nearly all actives have a fitted effect of over 35% in size. Further: potency means the concentration at half of the fitted maximal effect. The procedure, abridged:
as §2

Assay [11] is described as follows: BET inhibitor-based combinations targeting novel dependencies in MECOM-rearranged (r) AML: OCI-AML3 cell line (AID 2202232). Further: nearly all actives have a fitted effect of over 35% in size. Further: potency means the concentration at half of the fitted maximal effect. The conditions noted are these: Potency: OCI-AML3 viability. The procedure, abridged: as §1

Several values for one entry are separate records, joined by “and”; a condition that tells them apart may be missing. Equal values may be shown once. Inconclusive results are not listed. A number with no mark means an inactive call. Activity calls are given as the source filed them. The call rests on the fitted dose curve; in most records, active means well fitted curve in the direction sought with a large enough effect; inconclusive means small, poorly fitted or top-dose-only effect, or another doubt; inactive means no such curve, though single readings can be large; an effect the other way counts as inactive or inconclusive.

The results in this text go back to PubChem BioAssay (NCATS).

Sequence of Cellular tumor antigen p53 (Homo sapiens) (P04637 whole entry, looked up): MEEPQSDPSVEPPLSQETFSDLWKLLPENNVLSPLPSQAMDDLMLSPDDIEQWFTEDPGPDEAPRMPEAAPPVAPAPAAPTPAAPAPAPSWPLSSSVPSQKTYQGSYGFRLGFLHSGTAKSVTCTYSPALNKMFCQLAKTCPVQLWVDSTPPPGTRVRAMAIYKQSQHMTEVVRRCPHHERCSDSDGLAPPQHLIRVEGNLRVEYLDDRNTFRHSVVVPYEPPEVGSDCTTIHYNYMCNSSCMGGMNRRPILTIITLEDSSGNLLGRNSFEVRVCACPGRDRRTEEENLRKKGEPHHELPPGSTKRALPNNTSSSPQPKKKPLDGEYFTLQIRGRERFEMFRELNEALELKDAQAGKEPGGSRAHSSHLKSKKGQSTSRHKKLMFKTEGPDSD

In the case of `C[C@H]1Oc2cc(cnc2N)-c2c(nn(C)c2C#N)CN(C)C(=O)c2ccc(F)cc21`, in assay [1], the activation was 1.43% and -2.96%. The Potency entry in assay [2], in assay [3] and in assay [4] was “inactive” each time. For the same compound, the viability in assay [5] was 98.3%. Besides, the Potency in [6] was 18.6 µM (active); in [7], 1.32 µM (active).
Take `CCNCc1nc2c(N)nc3ccccc3c2n1CC(C)(C)O`: the activation in assay [1] is -0.477%. Further, the Potency entry in assay [2], in assay [3], in assay [4], in [8] and in assay [9] was “inactive” throughout. Besides, the viability in assay [5] is 94.4%. The Potency in assay [6] is 20.9 µM (active).
Take `O=C(NC[C@H](O)CN1CCc2ccccc2C1)c1cc(NC2COC2)ncn1`: the activation in [1] is 11.2% and -21.4%. Moreover, the Potency entry in assay [2], in [3], in assay [4], in assay [10], in assay [8] and in assay [7] was “inactive” in each case. In addition, the Potency entry in [9] was “inactive”. Further, in assay [5], the viability was 97%.
Turning to `CN1CCN(Cc2ccc(NC(=O)Nc3ccc(Oc4cc(NC(=O)C5CC5)ncn4)cc3)cc2C(F)(F)F)CC1`, the Potency is 0.968 µM (active) in assay [1]; 0.742 µM (active) in assay [5]; 0.372 µM (active) in assay [11]; 0.0468 µM (active) in [10]; 0.372 µM (active) in assay [8]; 0.59 µM (active) in assay [7]. Further, the Potency in assay [9] is 0.833 µM (active). The Potency result in assay [2], in [3] and in assay [4] was “inactive” throughout.
`Cc1nn(C)c(COc2ccc(N3CCN(S(=O)(=O)N(C)C)CC3)cc2)c1-c1cccc2c(CCCOc3cccc4ccccc34)c(C(=O)O)n(CCN3CCOCC3)c12`: in [1], the activation was -22.8%. Moreover, the Potency entry in [2], in assay [3], in [4], in assay [8], in assay [7] and in assay [9] was “inactive” each time. Also, the viability in assay [5] is 112%. In addition, in assay [6], the Potency is 6.61 µM (active).
For the compound `Cn1cc(-c2ccc(F)c(C(F)(F)F)c2)nc1C1CCN(c2ncnc3[nH]ncc23)CC1`, in assay [1], the activation is 10%. Further, the Potency entry in [2], in [3], in assay [4] and in assay [9] was “inactive” throughout. In addition, the viability in [5] is 96.6%. Also, the Potency in [11] was 0.742 µM (active); in assay [7], 20.9 µM (active).
With `O=C(Nc1cccc(C(F)(F)F)c1)Nc1cc(S(=O)(=O)NC2CC2)ccc1-c1ccsc1`, the activation in assay [1] is 29.6% and 2.39%. In addition, the Potency entry in assay [2], in assay [3] and in assay [4] was “inactive” in each case. The Potency in assay [6] was 26.3 µM (active).
`CC(C)C(=O)Nc1ncc(-c2cc(C(F)F)nn2-c2c(Cl)cccc2Cl)s1`: the activation in assay [1] was 35.2% and 29.6%. Further, the Potency result in [2], in assay [3], in assay [4] and in assay [8] was “inactive” each time. In addition, the Potency is 23.5 µM (active) in assay [11], 20.9 µM (active) in assay [6], 16.6 µM (active) in [10] and 20.9 µM (active) in [7].
With `Cc1nc2c([nH]1)CCN(C(=O)c1ccc(NC(=O)c3ccccc3-c3ccccc3)cc1)c1ccccc1-2`, the activation in assay [1] was -5.73% and -5.25%. Also, the Potency result in assay [2], in assay [3], in assay [4], in [8] and in assay [9] was “inactive” throughout. Besides, the Potency is 14.8 µM (active) in assay [11] and 20.9 µM (active) in assay [6].
In the case of `OCCn1cc(-c2cnc3nnn(Cc4ccc5ncccc5c4)c3n2)cn1`, in [1], the activation is -13.3% and 3.34%. Further, the Potency entry in assay [2], in [3], in assay [4] and in assay [8] was “inactive” throughout. Further, the viability in assay [5] is 101%.
For `Cc1nc(C(=O)NCC(=O)O)c(O)c2ccc(Oc3ccccc3)cc12`, in assay [1], the activation was 24.6% and -12.3%. The Potency entry in assay [2], in assay [3], in [4], in assay [8], in assay [7] and in assay [9] was “inactive” in each case. Moreover, the viability in [5] is 96.3%.
For the compound `Cc1nc(Nc2ncc(C(=O)Nc3c(C)cccc3Cl)s2)cc(N2CCN(CCO)CC2)n1`, the Potency in assay [1] was 9.53 µM (active); in assay [11], 13.2 µM (active); in assay [6] it was 13.2 µM (active); in assay [8] it was 7.42 µM (active); in [7], 14.8 µM (active); in assay [9], 11.8 µM (active). The Potency entry in assay [2], in [3] and in assay [4] was “inactive” in each case.
As to `Cc1cc(-c2ncc(CC(=O)Nc3ccc(-c4cnccn4)cn3)cc2C)ccn1`, the activation in assay [1] is -9.46% and -6.68%. For the same compound, the Potency entry in assay [2], in assay [3], in assay [4] and in assay [9] was “inactive” in each case. Besides, the Potency in [5] was 11.8 µM (active); in assay [8] it was 26.3 µM (active).
Regarding `CC(C)(C)NC(=O)Nc1cccc(Nc2ncc(F)c(NC(C)(C)CO)n2)c1`, in assay [1], the activation is -4.76% and -4.3%. Besides, the Potency result in [2], in assay [3] and in [4] was “inactive” in each case. Also, the Potency is 3.72 µM (active) in assay [11], 2.63 µM (active) in assay [6], 3.72 µM (active) in assay [8] and 5.9 µM (active) in assay [9].
As to `c1ccc(CNc2nc(N3CCOc4ccccc43)nc3c2CCCC3)cc1`, the activation in assay [1] was -5.48% and -6.21%. The Potency result in assay [2], in assay [3], in assay [4], in [11], in assay [8] and in assay [9] was “inactive” in each case.
Consider `CC(C)N(CCCNC(=O)Nc1ccc(C(C)(C)C)cc1)C[C@H]1O[C@@H](n2cc(Br)c3c(N)ncnc32)[C@H](O)[C@@H]1O`, for which the activation in assay [1] is -6.7%. Further, the Potency entry in assay [2], in assay [3], in assay [4] and in assay [8] was “inactive” each time. In addition, the Potency in assay [11] was 23.5 µM (active); in assay [6], 20.9 µM (active); in assay [10] it was 26.3 µM (active); in assay [9] it was 23.5 µM (active).
With `O=C(NCCCNc1nc(Nc2cccc(CN3CCOCC3)c2)ncc1C1CC1)C1CCC1`, in assay [1], the activation is -15.3%. The Potency result in [2], in assay [3] and in assay [4] was “inactive” throughout. For the same compound, the Potency in assay [6] was 0.417 µM (active); in assay [10], 16.6 µM (active).
With `Cc1ccc(Nc2cc(-c3cccc(N4C(=O)c5ccccc5C4=O)c3)ncn2)cc1NS(C)(=O)=O`, in assay [1], the activation is 19.8% and 20%. In addition, the Potency result in assay [2], in assay [3] and in [4] was “inactive” in each case. In addition, the Potency in [6] is 10.5 µM (active).
